Shown are actives, neighbours in structure and some others; about 2.1% of the full set was active somewhere.
CCHFV vOTU inh: CCHFV vOTU protease inhibition | Pep-AMC fluorescence | inhibition, % at 11.5 µM | 370,000 compounds, 0.55% hits | AID 651958; in the data active = inhibition above about 30%; note: 0% = vehicle wells with enzyme and 100% = no enzyme wells
Sa ugtP lethal: growth inhibition of S. aureus ugtP deletion strain. 330,000 compounds, 0.54% hits. S. aureus RN4220 ugtP deletion, OD600 growth, 16 h. AID 1259309. growth inhibition, % (concentration not given with the values); in the data active = growth inhibition above about 68%;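 note: plate controls were untreated wells for no effect and antibiotic for full effect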
RN4220 kill: kills Staphylococcus aureus RN4220; S. aureus RN4220 growth, OD600, 16 h; inhibition, % (no concentration beside the values); 330,000 compounds, 0.33% hits; AID 1259311; in the data active = inhibition above about 85%;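 note: plate controls were untreated cells for no effect and reference antibiotic for full effect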
PrP 5UTR inh: suppresses PrP 5' UTR mRNA reporter expression; cell-based PrP 5' UTR mRNA reporter, plate reader; inhibition, % (concentration not given with the values); 340,000 compounds, 0.35% hits; in the data active = inhibition above about 52%; note: 0 = median of the neutral control wells
PfHsp40 yeast: compounds rescuing yeast from Plasmodium falciparum HSP40 toxicity; S. cerevisiae expressing PfHsp40, growth rescue, ATP luminescence; growth rescue, % at 12.5 µM; 340,000 compounds, 0.68% hits; AID 504582; in the data active = growth rescue above about 28%, passing the limit was not always enough; inconclusive = no clear call, values can overlap the other calls;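 note: yeast W303a lacking pdr1 and pdr3 grown in galactose medium; growth measured after three days at 30 °C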
PrPC surface inh: cell surface PrPC inhibition, primary TR-FRET screen. TR-FRET read-out. inhibition, % at 13.8 µM. 370,000 compounds, 0.43% hits; in the data active = inhibition above about 24%; note: 0% = median of the test wells and 100% = reference compound wells
Numbers without * were called inactive; ? = inconclusive; nt = not tested or not shown.

SMILES	CCHFV vOTU inh	Sa ugtP lethal	RN4220 kill	PrP 5UTR inh	PfHsp40 yeast	PrPC surface inh
CN(C)S(=O)(=O)c1ccc(C(=O)Oc2coc(CSc3ncccn3)cc2=O)cc1	-2	-5	-4	-16	94*	3
N=c1ccn2c(n1)OC1C(CO)C(O)OC12 (stereo unspecified)	nt	-11	2	nt	nt	nt
CC(C)COC(=O)c1cccc2c1-c1ccccc1C2=NO	nt	96*	-4	nt	nt	nt
COc1cc(NC(=O)COC(=O)CNC(=O)c2ccc(C)cc2)c(C)cc1[N+](=O)[O-]	0	1	1	-9	86*	-2
CC(C)(C)OC(=O)CNC(=O)c1[nH]cnc1C(=O)NC(Cc1ccccc1)C(=O)OCc1ccccc1 (stereo unspecified)	nt	9	9	nt	nt	nt
COc1ccc(N=Nc2c(C)[nH]c3ccccc23)cc1	0	82*	-2	-51	1	-2
COc1ccc(S(=O)(=O)Nc2cccc3c2OC(CN(C)C(=O)Nc2ccc(C(F)(F)F)cc2)C(C)CN(C(C)CO)C3=O)cc1 (stereo unspecified)	nt	-1	-1	nt	nt	nt
Cc1ccccc1Oc1cc(-n2ncc(Cl)c(Cl)c2=O)ncn1	0	92*	58	-10	-2	-4
CSCc1cc(N(C)c2ccccc2)nc(-c2ccccn2)n1	-12	nt	nt	-5	111*	5
COC12C(COC(N)=O)C3=C(C(=O)C(C)=C(N)C3=O)N1CC1C2N1C (stereo unspecified)	6	100*	100*	49	0	-31
C=CCN1CC[C@@]2(C)c3cc(O)ccc3CC1C2C (stereo partly specified)	nt	-1	-3	nt	nt	nt
O=S1(=O)C2CC3O[C@]2(CC3c2ccc(F)cc2)CN1Cc1ccc(Cl)cc1 (stereo partly specified)	nt	-21	2	nt	nt	nt
Clc1cc2cccnc2c2ncccc12	2	-7	-4	-9	116*	16
CON=C(C(=O)NC1C(=O)N2C(C(=O)O)=C(CSc3nc(=O)c(=O)[nH]n3C)CSC12)c1csc(N)n1 (stereo unspecified)	6	nt	nt	-9	-1	-6
Cc1ccccc1C[n+]1cccc2ccccc21	-12	3	2	-22	-1	-14
C[C@@H]1CCCCO[C@H](CN(C)C(=O)Cc2ccccc2)[C@H](C)CN([C@@H](C)CO)C(=O)c2cc(NC(=O)Nc3ccc(F)cc3)ccc2O1	10	nt	nt	nt	nt	6
N#CC1C(=N)Cc2ccccc2-c2ccccc21 (stereo unspecified)	7	5	7	-5	39*	3
COc1ccc(C=C2SC(=S)N(CCCC(=O)Nc3ccc(C(=O)O)c(O)c3)C2=O)cc1OC	22	nt	nt	nt	nt	-44
NCCCNC(=O)c1ccc(C=NO)nc1	nt	2	2	nt	nt	nt
O=c1cc2oc3cc(O)c(O)cc3c(-c3ccccc3O)c-2cc1O	nt	-20	8	-2	3	nt
CCN(c1cccc(C)c1)S(=O)(=O)c1ccc2c(c1)CCN2C(C)=O	2	1	31	-15	0	-6
Oc1ccc(-c2cc(-c3ccc(O)cc3)nc(-c3ccccc3)n2)cc1	20	100*	97*	3	2	8
COc1cc(/C=C/c2cc[n+](C)cc2)ccc1OCC(=O)Nc1ccc(Cl)c(Cl)c1	3	100*	78	-4	0	-28
CCOc1ccc(NS(=O)(=O)c2cnc(Cl)c(Cl)c2)cc1	-5	-5	9	-19	88*	-1
O=C(O)c1ccc2c(c1)[C@@H]1C=CC[C@@H]1[C@H](c1ccccn1)N2	54*	-13	11	-18	0	15
SMILES	CCHFV vOTU inh	Sa ugtP lethal	RN4220 kill	PrP 5UTR inh	PfHsp40 yeast	PrPC surface inh
Cc1onc(-c2c(F)cccc2Cl)c1C(=O)NC1CC1	-15	0	-2	-15	-2	5
CCN1C(=O)[C@H]2[C@@H](c3ccc(C)cc3)N3C(=O)N(c4ccccc4)C(=O)[C@@]3(CC)[C@H]2C1=O	6	nt	nt	-19	35*	-3
CCOC(=O)/C(=N/Nc1ccc(Br)cc1)N1CC(C)OC(C)C1 (stereo unspecified)	-4	10	4	-16	36*	32*
CC(C)c1cc(-c2cc(C(=O)NCc3ccccc3)on2)nc(NCC2CC2)n1	-10	-4	-13	-14	387*	3
Cc1c(C2(O)CCCCC2)[nH]c2ccc(C(F)(F)F)cc12	13	nt	nt	-16	287*	15
CNCC1Oc2ccc(NC(=O)C3CCCCC3)cc2CC(=O)N(C(C)CO)CC1C (stereo unspecified)	nt	0	7	nt	nt	nt
O=C(O)CC1SC(=NN=Cc2ccc(Br)cc2)N(c2ccccc2)C1=O (stereo unspecified)	nt	6	1	nt	nt	nt
CNCC(Cc1ccccc1)NCC(Cc1cccc2ccccc12)NCCc1ccc(C)cc1 (stereo unspecified)	nt	100*	101*	nt	nt	nt
COc1ccc(OCc2n(CC(=O)OC3CC(C)CCC3C(C)C)c3ccccc3[n+]2C)cc1 (stereo unspecified)	10	100*	101*	-2	-1	4
COc1cc2c(cc1OC)C(c1ccc(O)cc1)NCC2 (stereo unspecified)	6	5	2	-2	74*	-2
Cc1nc2ccccn2c1C(=O)NN=Cc1ccc([N+](=O)[O-])o1	nt	82	98*	nt	nt	nt
CC(=O)N1N=C(c2ccc(Cl)cc2)CC1c1ccc([N+](=O)[O-])cc1 (stereo unspecified)	-9	6	-1	-10	0	0
COc1ccccc1CNC(=O)c1cccc(-c2ccc(C)c3ccccc23)n1	-4	4	7	nt	nt	4
CCCCn1c(NC(C)=O)c(C#N)c2nc3ccccc3nc21	-128	3	25	-9	2	-3
CCCC1CC(C(=O)NC(C(C)O)C2OC(SC)C(O)C(O)C2O)N(C)C1 (stereo unspecified)	nt	99*	100*	nt	nt	nt
O=[N+]([O-])c1ccc(NN=Cc2c[nH]c3ccccc23)c(S(=O)(=O)Nc2ccc(Cl)cc2)c1	nt	99*	81	nt	nt	nt
CC=CC=CC(=O)Nc1cccc(C2=NOC3(C2)CC(C(N)=O)N(C(=O)c2cc([N+](=O)[O-])cc([N+](=O)[O-])c2)C3)c1 (stereo unspecified)	nt	-1	19	nt	nt	nt
CN1CC2C3C(=O)N(Cc4ccccc4)C(=O)C3[C@](C)(C1=O)N2C(=O)c1ccc(C(C)(C)C)cc1 (stereo partly specified)	nt	3	9	nt	nt	nt
O=C(Nc1ccc(Cl)cc1)N1CCCN(c2ccc(C(F)(F)F)cc2[N+](=O)[O-])CC1	5	nt	nt	-9	44*	0
Nc1c(Cl)ncnc1NCCO	-3	7	8	-33	-1	16
Oc1ccc(C=NNc2ccc(C(F)(F)F)cn2)cc1O	nt	-19	21	nt	nt	nt
CCOC(=O)c1sc(NC(=O)c2ccc(S(=O)(=O)N3CCCCCC3)cc2)nc1-c1ccccc1	-16	5	1	-20	50*	7
Cc1cccn2c(C=NOCc3cccc(F)c3)c(-c3ccc(Cl)cc3)nc12	nt	-8	-7	nt	nt	nt

From PubChem
